Assay results taken from PubChem BioAssay (EPA / NIEHS).
Where “and” joins values, the source holds several entries; their conditions need not be identical. Identical values can stand only once. The source holds several records for some structures; these can differ, active in one and inactive in another. Calls of active or inactive are those of the source. The calls were made as follows: active = hit-call score of the fitted dose curve at least 0.9, where 1 is the maximum; inactive = score below 0.9.

The compounds below were run on Urokinase-type plasminogen activator receptor (uPAR), PLAUR (gene 5329) (assay: BSK_4H_uPAR: BioMAP Diversity Plus: 4H Assay for Urokinase-type plasminogen activator receptor (uPAR) Biomarker Activity (AID 2283030)). Conditions: primary human endothelial cells (HUVEC); actives raise or lower the signal.
Description: BSK_4H is a cell-based, multiplexed-readout assay that uses umbilical vein endothelium, a human vascular primary cell, with measurements taken at 24 hours after chemical dosing in a 96-well plate.BSK_4HAR is an assay component measured in the BSK_4H assay. It measures uPAR antibody related to regulation of gene expression using ELISA technology.Data from the assay component BSK_4HAR was analyzed into 1 assay endpoint. This assay endpoint, BSK_4HAR, was analyzed with bidirectional fitting relative to DMSO as the negative control and baseline of activity. Using a type of binding reporter, gain or loss-of-signal activity can be used to understand changes in the signaling as they relate to the gene PLAUR. Furthermore, this assay endpoint can be referred to as a primary readout, because this assay has produced multiple assay endpoints where this one serves a signaling function. To generalize the intended target to other relatable targets, this assay endpoint is annotated to the cytokine intended target family, where the subfamily is plasmogen activator.
The levels of cell surface (or secreted, indicated by the prefix "s") biomarker endpoints were measured by ELISA. Overt cytotoxicity to cells in confluent adherent cultures (all systems other than the BT system) was assessed by measuring total protein levels using sulforhodamine B (SRB) staining in parallel cultures at the time of biomarker measurements, indicated as SRB endpoints. For proliferation assays for adherent cell types, individual cell types are cultured at sub-confluence and relative cell numbers quantified by SRB staining at time points optimized for each system (48 h: 3C and CASM3C systems; 72 h: BT and HDF3CGF systems; 96 h: SAg system). SRB was performed by staining cells with 0.1% SRB after fixation with 10% TCA and reading wells at 560 nm.Viability and proliferation of PBMC (T cells) was quantified by Alamar Blue reduction for the SAg and BT systems. For PBMC viability (referred to as PBMC Cytotoxicity within the assay endpoint names), cells were plated (75,000/well in a 96-well plate) and then chemical samples added for 1 h before addition of activators, SEB and TSST-1 (20 ng/mL final concentration each). Cells were incubated for 90 h. Then, Alamar Blue (20 uL/well) (Invitrogen, Cat DAL1100) was added for 6 h, and the plates were read with a fluorescence microplate reader at 546/580 nm (excitation/emission). For PBMC proliferation, cells were plated and activated as above but incubated for only 16 h prior to addition of Alamar Blue. Plates were read after 6 h.
In the case of `Cc1cc(CCN2CCN(c3nsc4ccccc34)CC2)cc2c1NC(=O)CC2(C)C`, the AC50 is reported as 4.39 µM (active).
For `Cc1cc(C)c(O)c(C)c1`, the outcome was “inactive”.
With `OCCC(F)(F)C(F)(F)C(F)(F)C(F)(F)C(F)(F)C(F)(F)C(F)(F)C(F)(F)F` the outcome was “inactive” and the AC50 was 39.7 µM (active) and 27.8 µM (active).
With `O=c1c(-c2ccc(O)cc2)coc2cc(O)ccc12` the outcome was “inactive”.
With `CCCCCCCCCCCCCC[N+](C)(C)C` the outcome was “inactive”.
`COc1ccc([N+](=O)[O-])cc1N` was tested, and the outcome was “inactive”.
With `NC(=O)N1C(=O)C(C(=O)c2cc(Cl)cs2)c2cc(F)c(Cl)cc21` (stereo not given) the AC50 was 12.7 µM (active).
`COC(=O)CCCCC(=O)OC` was tested, and the outcome was “inactive”.
`CCC(=C(c1ccc(O)cc1)c1ccc(OCCN(C)C)cc1)c1ccccc1` was tested, and the AC50 was 7.41 µM (active).
In the case of `CCCCCCCCC(=O)O`, the outcome is reported as “inactive”.
For `CCN(CC)CCNc1ccc(CNC=O)c2sc3ccc(OC)cc3c(=O)c12`, the AC50 was 9.57 µM (active).
In the case of `CC(C)(C)c1cc(C(C)(C)C)c(O)c(C(C)(C)C)c1`, the outcome is reported as “inactive”.
For `C#C[C@]1(O)CC[C@H]2[C@@H]3CCC4=CC(=O)CC[C@@H]4[C@H]3CC[C@@]21C`, the AC50 was 11 µM (active).
In the case of `CCc1nn(C2CCCCC2)c2cc(C3(C#N)CCC(C(=O)O)CC3)ccc12` (stereo not given), the AC50 is reported as 4.94 µM (active).
With `C=C(C)C(=O)OCCC(F)(F)C(F)(F)C(F)(F)C(F)(F)C(F)(F)C(F)(F)F` the outcome was “inactive”.
In the case of `C[C@@H]1C[C@H]2[C@@H]3CCC4=CC(=O)C=C[C@]4(C)[C@@]3(F)[C@@H](O)C[C@]2(C)[C@@]1(O)C(=O)COP(=O)(O)O`, the outcome is reported as “inactive”.
With `CC(O)CO` (stereo not given) the outcome was “inactive”.
In the case of `O=[N+]([O-])c1ccc(O)cc1`, the outcome is reported as “inactive”.
`OC1CCC(C2CCCCC2)CC1` (stereo not given) was tested, and the outcome was “inactive”.
With `CCOC(=O)CC(O)(CC(=O)OCC)C(=O)OCC` the outcome was “inactive”.
`CC(=O)NC1(c2cccc(F)c2)CCN(CC[C@@]2(c3ccc(Cl)c(Cl)c3)CN(c3ccccc3)C(=O)CO2)CC1` was tested, and the AC50 was 16.6 µM (active).
With `CCCCC(CC)COC(=O)CCCCC(=O)OCc1ccccc1` (stereo not given) the outcome was “inactive”.
With `CCc1ccc(CCOc2ccc(CC3SC(=O)NC3=O)cc2)nc1` (stereo not given) the outcome was “inactive”.
With `CN1CCN(c2ccccc2/C=C2\SCCN(c3ccc(Cl)c(Cl)c3)C2=O)CC1` the AC50 was 5.49 µM (active).
For `CC(=O)CC(C)(C)O`, the outcome was “inactive”.
For `CC(C)CCCCCCOC(=O)CCCCC(=O)OCCCCCCC(C)C`, the outcome was “inactive”.
`O=C(OCCOCCOC(=O)c1ccccc1)c1ccccc1` was tested, and the outcome was “inactive”.
`CC(C)(C)c1cccc(C(C)(C)C)c1O` was tested, and the outcome was “inactive”.
With `CN(C)C=O` the outcome was “inactive”.
For `CN1CCC[C@H]1c1cccnc1`, the outcome was “inactive”.
For `CCCCCCCCCCCCc1ccccc1S(=O)(=O)O`, the outcome was “inactive”.
For `NC(=O)N(O)[C@@H]1C=C[C@H](Oc2cccc(Oc3ccc(F)cc3)c2)C1`, the outcome was “inactive”.
For `CCCCCCCCOC(=O)CCCCCCCCC(=O)OCCCCCCCC`, the outcome was “inactive”.
For `CCCCCCCCCCCCCCCS(=O)(=O)Oc1ccccc1`, the outcome was “inactive”.
With `ClC1=C(Cl)C(Cl)(Cl)C(Cl)=C1Cl` the AC50 was 5.91 µM (active).
In the case of `NCC(F)(F)C(F)(F)C(F)(F)C(F)(F)C(F)(F)C(F)(F)C(F)(F)F`, the outcome is reported as “inactive”.
For `CC#C[C@]1(O)CC[C@H]2[C@@H]3CCC4=CC(=O)CCC4=C3[C@@H](c3ccc(N(C)C)cc3)C[C@@]21C`, the AC50 was 3.97 µM (active).
In the case of `O=C(O)Cc1cc(I)c(Oc2cc(I)c(O)c(I)c2)c(I)c1`, the AC50 is reported as 19.9 µM (active).
In the case of `CCCCC(CC)COC(=O)CCCCC(=O)OCC(CC)CCCC` (stereo not given), the outcome is reported as “inactive”.
